Rows were chosen to be rich in hits. Some 22% of all compounds tested hit in one or more screens of this group.
Shiga inhibitor: blocks Shiga toxin action in Vero cells. Vero cells, Shiga toxin protein synthesis inhibition reporter. inhibition, % at 38.7 µM. hit rate 9.2% among 290,000; in the data active means inhibition mostly above about 28%, no sharp cut-off; inactive means mostly below about 43%; further: 0% is about no effect
CHX counter: counter-screen for Shiga toxin inhibitors: cycloheximide protein synthesis inhibition; hit rate 12% among 300,000; max response, %; cell reporter, cycloheximide protein synthesis inhibition counterscreen; AID 2314; in the data active means max response mostly above about 13%, no sharp cut-off; inactive means mostly below about 14%; further: read at 38.3 µM for the half of the compounds with a filed dose; 0% is about no effect
Pf growth 96h: inhibits malaria parasite growth, 96 h; Potency, µM (titrated, usually from 28.7 µM), for the others: top-dose activity change, negative = inhibition, most hits filed as inhibitors; hit rate 6.9% among 320,000; P. falciparum luciferase reporter growth, 96 h; AID 504834; further: potency means the concentration at half of the fitted maximal effect; on the % scale 0 is the no-effect control and ±100 the full control effect
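Readout is luminescence from an integrated firefly luciferase in P. falciparum. Red cells, 2% hematocrit and 0.05% parasitemia final, were cultured with compound through two parasite generations (96 hours) at 37 C, 5% CO2.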
Pf growth 48h: inhibits P. falciparum growth in the first generation, 48 h; P. falciparum luciferase growth in erythrocytes, 48 h; Potency, µM (doses to about 28.7 µM), for inactives: at the highest dose activity change, negative = inhibition, hits mostly inhibitors; hit rate 5.9% among 310,000; further: potency means the concentration at half of the fitted maximal effect; on the % scale 0 is the no-effect control and ±100 the full control effect
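Cell-based growth assay: transgenic P. falciparum expressing firefly luciferase, cultured in red cells within RPMI 1640 containing 0.5% w/v Albumax, 24 mM bicarbonate and gentamycin. A drop in luciferase activity indicates inhibition.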
LmPK inhibitor: blocks Leishmania mexicana pyruvate kinase activity | Q27686 | purified LmPK, Kinase-Glo ATP luminescence, 1 h | Potency, µM (top dose mostly 57.5 µM), without a hit: at the highest dose activity change, negative = inhibition, most hits filed as inhibitors | hit rate 0.37% among 290,000 | AID 1721; further: potency means the concentration at half of the fitted maximal effect; on the % scale 0 is the no-effect control and ±100 the full control effect
Target sequence (Q27686 whole entry, looked up): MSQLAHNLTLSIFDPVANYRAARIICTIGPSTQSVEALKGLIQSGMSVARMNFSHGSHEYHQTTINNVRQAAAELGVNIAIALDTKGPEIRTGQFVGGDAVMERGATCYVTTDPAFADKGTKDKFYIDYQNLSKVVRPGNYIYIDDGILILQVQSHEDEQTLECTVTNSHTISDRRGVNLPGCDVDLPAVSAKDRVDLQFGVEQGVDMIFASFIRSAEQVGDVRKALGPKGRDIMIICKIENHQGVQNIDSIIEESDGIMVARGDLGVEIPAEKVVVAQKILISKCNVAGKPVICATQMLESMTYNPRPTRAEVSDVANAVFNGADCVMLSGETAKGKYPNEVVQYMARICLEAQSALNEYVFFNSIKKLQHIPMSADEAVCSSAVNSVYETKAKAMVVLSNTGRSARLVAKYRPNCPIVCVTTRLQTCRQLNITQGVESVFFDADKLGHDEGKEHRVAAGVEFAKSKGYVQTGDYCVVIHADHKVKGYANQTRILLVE
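Pyruvate kinase activity monitored as ATP production (luciferase luminescence). Conditions: 0.1 nM enzyme, 0.5 mM PEP, 0.1 mM ADP, 1 h, RT; normalized against uninhibited and no-enzyme wells.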
Starred values were filed as active, the others as inactive; ? = inconclusive; . = not tested or not shown; + = active, no number; [ ] = remark or other dose. Unless noted, the call rests on the fitted dose curve; in most records, active means well fitted inhibition curve with a large enough effect; inconclusive means small, poorly fitted or top-dose-only effect, or another doubt; inactive means no such curve, though single readings can be large or run the other way.

SMILES	Shiga inhibitor	CHX counter	Pf growth 96h	Pf growth 48h	LmPK inhibitor
CC(=O)NCCCC[C@H](NC(=O)OC(C)(C)C)C(=O)Nc1ccc2c(C(F)(F)F)cc(=O)oc2c1	-4	-3	.	.	.
O=C(NC(=S)Nc1ccccc1N1CCOCC1)c1ccc(-c2ccccc2F)o1	1	-3	15µM*	6%	3%
CN1C(=O)c2ccc(S(=O)(=O)c3ccc(C(=O)O)cc3)cc2C1=O	-1	11	30%	17%	4%
CCSc1nc2ccccc2[nH]1	8	4	10%	17%	-9%
Cc1ccc(-c2c(C(=O)N/N=C/c3cccnc3)nnn2-c2nonc2N)cc1	16	-3	?	?	4%
Oc1ccc2c3c1O[C@H]1c4oc5ccccc5c4C[C@@]4(O)[C@@H](C2)N(CC2CC2)CC[C@]314	25	-3	4.7µM*	?	-6%
COCCN1CCN(C(=O)c2ccc3nc(Cc4ccc(OC)c(OC)c4)oc3c2)CC1	14	10	?	-24%	-8%
CC(C)NS(=O)(=O)c1ccc(NC(=O)Cc2ccsc2)cc1	29	16	34%	57%	-8%
c1ccc(-c2ccc(CN3CCN(c4ncccn4)CC3)cc2)cc1	36	7	.	56%	1%
CC12CC(NC(=O)N1c1ccc(C(=O)N3CCN(c4ccc(F)cc4)CC3)cc1)c1ccccc1O2 (stereo not given)	-15	2	.	?	-4%
CCN(CC)S(=O)(=O)c1ccc(N/N=C/c2ccc(O)cc2O)nc1	2	-1	3.7µM*	2.3µM*	3%
O=C(Nc1ccc(F)cc1Cl)c1ccc2c(=O)n3c(nc2c1)CCCCC3	17	13	3.7µM*	10%	4%
Nc1ccccc1SCc1ccccc1	89*	72*	24%	28%	9%
Cc1ccc(C(=O)CCC(=O)NCc2ccccc2)cc1	6	-3	?	35%	-1%
COc1ccc(C(c2nnnn2Cc2ccccc2)N2CCN(c3nc4ccccc4s3)CC2)cc1OC (stereo not given)	13	-2	18%	10µM*	4%
CCC(=O)N(C)CCc1cc2c(c(OC)c1/C=N/NC(=O)c1ccc(Br)cc1)OCO2	-10	-1	40%	16%	1%
CC1=C(C(=O)Nc2ccccc2)C(c2ccc(Cl)cc2)n2c(s/c(=C/c3cccc(OCC(=O)O)c3)c2=O)=N1 (stereo not given)	-8	1	5%	1.7µM*	2%
CSc1nsc(SCC(=O)Nc2nc3ccccc3s2)n1	67*	30*	24%	5%	1%
Cc1ccccc1SCC(=O)OCC(=O)N(C)c1c(N)n(Cc2ccccc2)c(=O)[nH]c1=O	.	.	?	34%	.
O=C(COc1ccc(CO)cc1Cl)Nc1ccc(F)cc1	58*	48*	25%	.	2%
CC(=O)Nc1cccc(-c2cc(C)c3cc4c(cc3n2)OCO4)c1	109*	37*	79%	24%	-1%
Cc1coc2cc3oc(=O)c(CCC(=O)NCCN4CCOCC4)c(C)c3cc12	-3	-1	49%	-6%	-13%
Cc1cc(/C=C2/NC(=O)N(Cc3ccccc3F)C2=O)c(C)n1C	-5	-7	10µM*	10µM*	2%
CCCS(=O)(=O)N1CCCC(C(=O)Oc2ccc(Cl)cc2)C1 (stereo not given)	6	-2	?	-15%	-2%
O=C(O)c1cnc(-c2ccccc2)nc1Oc1ccccc1	-16	-11	27%	4%	1%
SMILES	Shiga inhibitor	CHX counter	Pf growth 96h	Pf growth 48h	LmPK inhibitor
Cc1cc(-n2c(C)cc(C(=O)CSc3nnnn3-c3ccccc3)c2C)no1	8	5	4%[5.75 µM]	?	1%
Cc1noc(C)c1-c1ccc2ncnc(NCc3ccc(F)cc3)c2c1	22	22	.	.	.
Nc1nc(SCCO)[nH]c(=O)c1NC(=O)c1ccccc1F	-5	5	-3%	1%	4%
COc1ccc(S(=O)(=O)n2ccc(-c3ccc(OCCN(C)c4ccccn4)cc3)n2)cc1	-5	6	10µM*	4.7µM*	4%
COCCCN1C(=O)C(=O)/C(=C(/O)c2ccc(S(=O)(=O)N3CCOCC3)cc2)C1c1ccc(OC)cc1 (stereo not given)	-8	6	15%	-2%	-1%
Cc1ccc(Nc2nnc(SCC(=O)Nc3cccc(S(=O)(=O)NC4=NCCCCC4)c3)s2)cc1	18	15*	?	7%	0%
Cc1cccc(-n2c(SCc3ccc([N+](=O)[O-])cc3)nnc2-c2c[nH]c3ccccc23)c1	-5	-4	?	?	5%
COc1cccc(OCc2cc(C(=O)N3CCNC(=O)C3Cc3ccccc3)no2)c1 (stereo not given)	74*	40*	14%	?	0%
CC(=O)Nc1cc(NC(C)=O)cc(C(=O)N2CCCC3CCCCC32)c1 (stereo not given)	-6	1	-10%	31%	7%
C=C1C=C(C(F)F)n2ncc(C(=O)Nc3ccc(C(C)CC)cc3)c2N1 (stereo not given)	.	.	-16%	?	.
O=C(CC1COc2ccccc2O1)NCCc1ccccc1 (stereo not given)	64*	52*	-42%	40%	4%
Cc1ccc(-n2ncc3c2CC(C)(C)CC3NC(=O)CCc2ccncc2)cc1 (stereo not given)	-7	1	?	2%	1%
COc1cccc(NC2SC(=O)N(c3ccccc3)C2=O)c1 (stereo not given)	61*	43*	-1%	103%	0%
CCN(C(=O)c1ccc2c(=O)n3c(nc2c1)CCCCC3)c1ccc(F)cc1	13	-1	?	0%	-9%
Cc1cccc2nc(CSc3nc4cc([N+](=O)[O-])ccc4s3)cn12	-9	8	?	6%	5%
NC1=NC(c2ccc(Cl)cc2)N(c2ccc(S(N)(=O)=O)cc2)C(N)=N1 (stereo not given)	-6	23	9.3µM*	?	0%
CC(C)(C)NC(=O)c1cc2c(ccc3ccccc32)oc1=O	.	27*	106%	22%	2%
Cc1ccc(NC(=O)COc2coc(CN3CCc4ccccc43)cc2=O)c(C)c1	.	.	-18%	?	.
O=C1C(=O)N(CCc2c[nH]c3ccccc23)C(c2cccnc2)/C1=C(/O)c1ccccc1 (stereo not given)	29	4	19%	-21%	4%
N=C1/C(=C\c2ccc(OC(=O)c3ccccc3)cc2)C(=O)N=C2SC(N3CCOCC3)=NN12	11	15*	19%	-25%	1%
CCCCn1c(N)c(N(C)C(=O)c2cc3c(s2)CCCCC3)c(=O)[nH]c1=O	.	.	-27%	?	.
Cc1cc(NC(=O)COC(=O)c2n[nH]c3ccccc23)no1	31	20*	42%	19%	-3%
O=C(Cn1nnc2ccccc21)N/N=C\c1cccs1	-8	5	88%	26%	1%
c1ccc(COc2ccc(OCCCNC3CCCC3)cc2)cc1	53	25*	.	?	-8%
CCN1C(=O)c2ccccc2S(=O)c2ccc(C(=O)NCCN(CC(C)C)CC(C)C)cc21 (stereo not given)	2	-2	76%	12µM*	7%
SMILES	Shiga inhibitor	CHX counter	Pf growth 96h	Pf growth 48h	LmPK inhibitor
CC(=O)N(C)c1ccc(NC(=O)c2ccco2)cc1	152*	30*	49%	61%	-19%
CCn1cc(C(=O)NC(=S)Nc2cccc(O)c2)cn1	58*	28*	110%	.	0%
Cn1c(N)c(C(=O)COC(=O)COc2ccccc2Cl)c(=O)n(C)c1=O	.	.	35%	13%	.
C/C(=N\NC(=O)c1ccc(OC2CCCC2)cc1)c1ccc(O)cc1	2	14	13µM*	?	-3%
CNc1nnc(-c2cc3ccccc3oc2=O)s1	83*	38*	-1%	45%	-19%
O=C1Nc2ccccc2C1(O)Cc1ccccn1 (stereo not given)	-1	-2	0%	28%	1%

Bioassay records as filed in PubChem BioAssay.
